These results are taken from PMC4336329 (PLoS ONE, 2015).

Molecules are shown by their SMILES. In all, about 310,000 compounds went through this assay and about 14,000 (4.5%) showed an effect of 50% or more. Effects have a minus sign here. The entries come from a sample that favours strong results as a whole.
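Further: peak tail current of the secondary pulse compared with the same well before compound.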

The target in this test is human ether-à-go-go-related gene (hERG) potassium channel (human, UniProt Q12809). In words: primary screen, population patch clamp on CHO cells stably expressing hERG; higher = less effect of the substance.
Sequence of human ether-à-go-go-related gene (hERG) potassium channel (Q12809 whole entry, looked up): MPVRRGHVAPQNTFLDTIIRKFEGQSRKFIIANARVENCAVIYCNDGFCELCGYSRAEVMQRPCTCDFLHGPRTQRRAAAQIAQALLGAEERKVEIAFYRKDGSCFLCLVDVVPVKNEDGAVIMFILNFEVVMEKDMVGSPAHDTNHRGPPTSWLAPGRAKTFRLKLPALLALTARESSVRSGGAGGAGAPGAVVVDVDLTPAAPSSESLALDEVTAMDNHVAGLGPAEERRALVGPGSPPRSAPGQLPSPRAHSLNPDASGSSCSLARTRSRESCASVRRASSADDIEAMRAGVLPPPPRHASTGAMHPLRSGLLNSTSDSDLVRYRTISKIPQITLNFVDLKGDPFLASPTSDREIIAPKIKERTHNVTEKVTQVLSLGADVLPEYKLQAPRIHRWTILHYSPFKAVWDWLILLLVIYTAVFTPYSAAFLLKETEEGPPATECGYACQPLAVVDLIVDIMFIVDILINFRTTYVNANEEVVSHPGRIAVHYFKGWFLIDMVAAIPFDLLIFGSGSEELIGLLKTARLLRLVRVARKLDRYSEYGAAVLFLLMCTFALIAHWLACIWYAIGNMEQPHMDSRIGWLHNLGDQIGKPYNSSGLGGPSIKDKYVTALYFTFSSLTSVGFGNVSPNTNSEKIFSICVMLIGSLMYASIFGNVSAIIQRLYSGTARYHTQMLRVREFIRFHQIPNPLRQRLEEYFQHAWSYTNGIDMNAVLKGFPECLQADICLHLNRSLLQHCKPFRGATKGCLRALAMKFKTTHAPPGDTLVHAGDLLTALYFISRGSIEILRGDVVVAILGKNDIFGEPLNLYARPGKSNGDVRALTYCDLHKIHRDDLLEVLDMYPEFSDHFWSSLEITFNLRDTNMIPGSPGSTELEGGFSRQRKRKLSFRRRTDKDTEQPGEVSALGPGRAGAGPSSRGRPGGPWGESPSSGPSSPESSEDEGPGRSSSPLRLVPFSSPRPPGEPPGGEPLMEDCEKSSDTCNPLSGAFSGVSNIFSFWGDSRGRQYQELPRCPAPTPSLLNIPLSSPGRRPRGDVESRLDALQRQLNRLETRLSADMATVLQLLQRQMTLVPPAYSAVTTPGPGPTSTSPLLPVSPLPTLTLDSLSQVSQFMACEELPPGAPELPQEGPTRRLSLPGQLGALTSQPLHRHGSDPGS
Consider `Cc1cccc2sc(N(CCCN(C)C)C(=O)c3sc4ccccc4c3Cl)nc12.Cl`, for which the “hERG current change (%, negative = inhibition) at 10uM” value is -13.5%. Consider `Cc1ccc(N(CC(=O)NC2CCCCC2)C(=O)c2ccc(C)s2)cc1`, for which the “hERG current change (%, negative = inhibition) at 10uM” value is -11.2%. With `CCc1nc(SCC(=O)NCc2ccco2)c2c(=O)n(C)c(=O)n(C)c2n1`, the “hERG current change (%, negative = inhibition) at 10uM” value is given as -0.832%. Take `CC(=O)Oc1ccc2c(C)c(CC(C)O)c(=O)oc2c1` (stereo not shown): the “hERG current change (%, negative = inhibition) at 10uM” value was 6.98%. Regarding `CCOc1ccccc1CNc1nc2nc3c(c(=O)n2[nH]1)CCC3`, the “hERG current change (%, negative = inhibition) at 10uM” value is 19.6%.

With `Cc1cc(N2CCOCC2)n2nc(C)c(-c3ccc(Cl)cc3)c2n1`, the “hERG current change (%, negative = inhibition) at 10uM” value was 8.58%.

For the compound `CSCCC(NC(=O)c1ccc([N+](=O)[O-])cc1Cl)C(=O)OC(C)C(=O)NCc1ccco1` (stereo not shown), the “hERG current change (%, negative = inhibition) at 10uM” value was -61.7%. As to `O=C(NCCN1CCCCC1)Nc1ccc(F)cc1`, the “hERG current change (%, negative = inhibition) at 10uM” value was -13.1%. As for `Cc1ccc(-n2c(C)cc(/C=N/NC(=O)c3ccncc3)c2C)cc1C`, the “hERG current change (%, negative = inhibition) at 10uM” value turned out to be 17.3%. Under `Cc1ccc(NC(=O)CSc2nc3ccccc3c3nc(CCn4cncc4C)nn23)c(C)c1` stands 2.77%. With `CCCCOC(=O)Cn1c2ccc(OC)cc2c2nc3ccccc3nc21`, the “hERG current change (%, negative = inhibition) at 10uM” value is on record as -6.29%. With `CCOCCCNCc1cccc(OC)c1.O=C(O)C(=O)O`, the “hERG current change (%, negative = inhibition) at 10uM” value turned out to be 3.11%. The same measure for `O=C(CNC1C(=O)Nc2ccccc21)Sc1ccccc1` (stereo not shown): 22.3%; for `CCOc1ccc(S(=O)(=O)N(C)CC(=O)NCc2ccccn2)cc1Cl`: -27.8%; for `C=CCSc1ncnc2sc(C)c(C)c12`: 9.87%. As for `COc1ccc(N2CCN(CCCNC(=O)c3ccc(CS(=O)(=O)c4ccc(OC)cc4)o3)CC2)cc1`, the “hERG current change (%, negative = inhibition) at 10uM” value is given as -68.9%.

For the compound `COc1ccc(C2CC(c3ccc(F)cc3)Nc3nc(N)nn32)cc1` (stereo not shown), the “hERG current change (%, negative = inhibition) at 10uM” value is -27%. For the compound `CC(=O)c1cccc(CN(C)CC2CCCN(CCc3ccccc3C)C2)c1` (stereo not shown), the “hERG current change (%, negative = inhibition) at 10uM” value is given as -28.8%. As for `CCOc1nc(Nc2cc(Cl)ccc2OC)nc(OCC)n1`, the “hERG current change (%, negative = inhibition) at 10uM” value is reported as 19.7%.

In the case of `COc1ccccc1C(=O)NC(CCSC)C(=O)N1CCN(C(C)=O)CC1` (stereo not shown), the “hERG current change (%, negative = inhibition) at 10uM” value was -0.345%. For `CCOc1ccc(CCNC(=O)COC(=O)c2ccc(C)s2)cc1OCC`, the “hERG current change (%, negative = inhibition) at 10uM” value was 14.6%.

Take `COc1ccc(Cl)cc1NC(=O)CN1CCN(S(=O)(=O)N2CCC(C)CC2)CC1`: the “hERG current change (%, negative = inhibition) at 10uM” value was -32.1%.

Turning to `Cc1ccc(S(=O)(=O)N2CCN(C(=O)COC(=O)c3ccc(Br)o3)CC2)c(C)c1`, the “hERG current change (%, negative = inhibition) at 10uM” value is given as -10.3%. Under `Cc1ccc(C2CC(c3cccs3)=NN2C(=O)CSc2nc(=O)n3cc(C)ccc3n2)cc1` (stereo not shown) stands -66.6%; under `O=c1c(NCCc2ccc(Cl)cc2)c(-c2ccccc2)c1=O`, 5.81%. On to `C=CCNC(=O)c1onc(CSc2ccc(Cl)cc2)c1C(=O)O`, for which the “hERG current change (%, negative = inhibition) at 10uM” value amounted to 15.2%. As to `O=C1N(Cc2cccc(Cl)c2)C[C@@H]2C[C@@H](c3cccn3-c3cccnc3)N3CCC[C@@]123`, the “hERG current change (%, negative = inhibition) at 10uM” value was -35.7%. Turning to `N#CCCn1cc(C(=O)Nc2ccc([N+](=O)[O-])cc2)c(-c2cccs2)n1`, the “hERG current change (%, negative = inhibition) at 10uM” value is reported as -59.7%. Consider `O=c1c2ccccc2nc(SCCN2CCCCC2)n1CCc1ccccc1`, for which the “hERG current change (%, negative = inhibition) at 10uM” value is -71.7%. For `CC(C)C(=O)NNC(=O)CSc1ncnc2c1cnn2-c1ccccc1Cl`, the “hERG current change (%, negative = inhibition) at 10uM” value is 9.5%. The same measure for `Cc1ccc(C)c(S(=O)(=O)N2CCCC2CNC(=O)C(=O)NCC2CCCO2)c1` (stereo not shown): -15.5%; for `Cc1ccc2nc(NCCC(=O)O)nc(-c3ccccc3)c2c1`: 3.76%; for `CC1CCC(C(C)C)C(OCC(O)CNC(C)c2ccccc2)C1.Cl` (stereo not shown): 0.875%. For `CCOC(=O)N1CCC(NC(=O)CS(=O)Cc2nc(-c3ccc(Cl)cc3)oc2C)CC1` (stereo not shown), the “hERG current change (%, negative = inhibition) at 10uM” value is -47.4%. As to `FC(F)(F)c1cccc(-c2cc(C3CCNCC3)[nH]n2)c1`, the “hERG current change (%, negative = inhibition) at 10uM” value was -44.3%. The same measure for `COc1ccc(N2CCN(C(=O)CSc3ncnc4c3cnn4-c3ccccc3C)CC2)cc1`: 10.8%; for `COc1ccc(N2CCN(C(=O)c3cn(Cc4ccccc4)nc3-c3cccnc3)CC2)cc1`: -33.3%. In the case of `CCOC(=O)CCNC(=O)N1CCCC(CCC(=O)N(C)CCc2ccccn2)C1` (stereo not shown), the “hERG current change (%, negative = inhibition) at 10uM” value was -52.3%. Take `COc1cccc(CNCc2ccc3c(c2)OCO3)c1.O=C(O)C(=O)O`: the “hERG current change (%, negative = inhibition) at 10uM” value was 13.7%. Under `O=C(CC1C(=O)NCCN1CC1CCCCC1)NCc1cc(F)ccc1F` (stereo not shown) stands 1.77%; under `CC(NC(=O)CCNC(=O)c1ccccc1Cl)c1ccc(-n2ccnc2)cc1` (stereo not shown), -17.8%; under `CC(C)(C)c1ccc(-n2ncc3c2CCCC3NC(=O)c2csnn2)cc1` (stereo not shown), 1.88%. For `CC1(c2nnc(Cc3ccccc3)o2)CC(c2cccnc2)=NO1` (stereo not shown), the “hERG current change (%, negative = inhibition) at 10uM” value is given as 3.26%. The same measure for `Cc1cc(C)n(CCCNC(=O)C2CCC(=O)N(CCc3ccc(Cl)cc3)C2)n1` (stereo not shown): -54.7%; for `Cl.Nc1nc(N2CCN(c3ccccn3)CC2)nc2ccccc12`: -68.4%; for `N#C/C(Cn1c[n+](NC(=O)Nc2ccccc2)cn1)=N/O.[Cl-]`: 16.2%. In the case of `COc1ccccc1CN=c1c([N+](=O)[O-])nn(-c2ccc3c(c2)OCCO3)n1O`, the “hERG current change (%, negative = inhibition) at 10uM” value stood at -7.21%.

With `CSc1ccc(NC(=O)NCCCN2CCN(c3ccccc3F)CC2)cc1`, the “hERG current change (%, negative = inhibition) at 10uM” value is recorded as -55.1%.

Regarding `CCOC(=O)OC(C)OC1=C(C(=O)Nc2ccccn2)N(C)S(=O)(=O)c2ccccc21` (stereo not shown), the “hERG current change (%, negative = inhibition) at 10uM” value was found to be 16.1%. Under `O=C(OCc1ccccc1)/C(=C/c1cccc([N+](=O)[O-])c1)NC(=O)c1ccco1` stands -63.3%; under `O=C(O)c1ccc(COCC(F)(F)C(F)F)o1`, 16%. The same measure for `Cc1cc(=O)oc2c(C)c(OCC(=O)N3CCN(C(=O)C4COc5ccccc5O4)CC3)ccc12` (stereo not shown): -50.4%. Under `COc1ccc(S(=O)(=O)Nc2cc3c4c(c2)CCN4C(=O)CC3)cc1OC` stands -7.56%; under `CCN(CC)C(=O)c1[nH]cnc1C(=O)Nc1ccon1`, 0.396%; under `CC1CCCC(C)N1C(=O)CN1C(=O)c2ccccc2S1(=O)=O` (stereo not shown), 3.3%. Regarding `O=C1N=C(N2CCN(c3ccccc3)CC2)S/C1=C/c1ccco1`, the “hERG current change (%, negative = inhibition) at 10uM” value is -53.8%. As to `Cc1nn(-c2ccc(Cl)cc2)c(N)c1C(O)(CSc1nccn1C)C(F)(F)F` (stereo not shown), the “hERG current change (%, negative = inhibition) at 10uM” value is listed as -22.9%. Under `Cc1oc(-c2ccc(Cl)cc2)nc1CN1CCCC(C(=O)N2CCN(C(=O)c3ccco3)CC2)C1` (stereo not shown) stands -89.5%; under `CCc1nnc(NC(=O)Cc2ccc(Br)cc2)s1`, 12.4%; under `COc1ccc(CCN2CC(O)=C(c3nc(C)cs3)C2=N)cc1OC`, -21.8%. Consider `CC(NCC1(N2CCOCC2)CCCCC1)C(=O)Nc1ccc(Cl)cc1Cl.O=C(O)C(=O)O` (stereo not shown), for which the “hERG current change (%, negative = inhibition) at 10uM” value is on record as -74.6%. Under `CC(C)c1ccc(/C=C/C(=O)N2CCc3ccccc3C2)cc1` stands 3.46%. For `COc1ccc(CCN(Cc2cc3cccc(C)c3[nH]c2=O)C(=O)NC2CCCCC2)cc1OC`, the “hERG current change (%, negative = inhibition) at 10uM” value is recorded as -25%. Consider `O=C(COC(=O)c1cc([N+](=O)[O-])ccc1N1CCOCC1)Nc1ccc(Cl)cc1`, for which the “hERG current change (%, negative = inhibition) at 10uM” value is -28.2%. Take `CC1CCCCN1CCNC(=O)CCc1nnc2n(Cc3ccccc3)c(=O)c3ccccc3n12` (stereo not shown): the “hERG current change (%, negative = inhibition) at 10uM” value was -51.6%. Regarding `O=C(c1ccccc1)c1ccc(N=Nc2c(O)[nH]c(=O)[nH]c2=O)cc1`, the “hERG current change (%, negative = inhibition) at 10uM” value is 1.15%. As for `CC(C)NC(=O)C(=O)NCCN1CCN(S(=O)(=O)c2ccc(Cl)cc2)CC1`, the “hERG current change (%, negative = inhibition) at 10uM” value was -33.3%. On to `COc1ccc(CCC(=O)OC(C)C(=O)c2ccc(C)cc2)cc1` (stereo not shown), for which the “hERG current change (%, negative = inhibition) at 10uM” value is on record as 0.769%. For `Cn1c(=O)c2c(ncn2CC(=O)Nc2ccccc2)n(C)c1=O`, the “hERG current change (%, negative = inhibition) at 10uM” value stood at 13.9%. In the case of `O=C(c1cccc(Br)c1)N1CCN(C(=O)c2cccc(Br)c2)CC1`, the “hERG current change (%, negative = inhibition) at 10uM” value was determined as -28.5%. Regarding `CNC(=O)Nc1cc(C(F)(F)F)cc(C(F)(F)F)c1`, the “hERG current change (%, negative = inhibition) at 10uM” value is recorded as 14.3%. With `COc1ccc(N2CCN(C(=O)COc3ccccc3)CC2)cc1`, the “hERG current change (%, negative = inhibition) at 10uM” value is on record as -20.6%. Consider `CN1/C(=C\C=C(C#N)C#N)C(C)(C)c2ccccc21`, for which the “hERG current change (%, negative = inhibition) at 10uM” value is 11.5%. Under `Cc1noc(C)c1COc1ccccc1C(=O)N1CCN(S(=O)(=O)c2ccccc2F)CC1` stands -19.2%; under `CCN(C(=O)CN1C(=O)c2ccc([N+](=O)[O-])cc2C1=O)C1CCS(=O)(=O)C1` (stereo not shown), 13.8%.

For the compound `Cc1cc[n+](Cc2ccccc2)cc1.[O-][Cl+3]([O-])([O-])[O-]`, the “hERG current change (%, negative = inhibition) at 10uM” value is recorded as 18.9%.

Consider `CC(C)Oc1ccc(CNC(=O)C2CCCN(S(=O)(=O)N3CCOCC3)C2)cc1` (stereo not shown), for which the “hERG current change (%, negative = inhibition) at 10uM” value worked out at -20.8%. With `Cc1nnc(NC(=O)c2ccccc2Br)s1`, the “hERG current change (%, negative = inhibition) at 10uM” value is given as -1.65%. `CCOc1ccc(CN2CCNC(=O)C2CC(=O)NCc2cc(C)n(C)n2)cc1` (stereo not shown): the “hERG current change (%, negative = inhibition) at 10uM” value amounted to -1.95%. The same measure for `Cc1ccc(C)c(OC(=O)C2CSC3(C)CCC(=O)N23)c1C` (stereo not shown): -7.46%; for `C[C@]12CCC(=O)C=C1CC[C@@H]1[C@@H]2C(=O)C[C@]2(C)C(=O)CC[C@@H]12`: 7.99%. For the compound `CCOc1cccc(SCc2noc(C(=O)NCC3CCCO3)c2C(=O)O)c1` (stereo not shown), the “hERG current change (%, negative = inhibition) at 10uM” value is reported as 32.2%. For `O=C(NC1CCCCC1)C(c1ccc2ncccc2c1)N(Cc1ccccc1)C(=O)c1cccs1` (stereo not shown), the “hERG current change (%, negative = inhibition) at 10uM” value was -60.4%. Consider `Cc1ccc(S(C)(=O)=NS(=O)(=O)c2cccc3nsnc23)cc1` (stereo not shown), for which the “hERG current change (%, negative = inhibition) at 10uM” value was 7.47%. Consider `O=C1CC2(CCN(C(=O)COc3ccccc3F)CC2)Oc2ccccc21`, for which the “hERG current change (%, negative = inhibition) at 10uM” value is reported as -49.1%. Under `CC(=O)Nc1cc(C(=O)N2CCc3ccccc3C2)ccc1Sc1ccc(F)cc1` stands -55.4%; under `CCCCNC(=O)CSc1nc2ccccc2n1S(=O)(=O)c1ccc(Br)cc1`, -0.913%. `COc1cc(C=O)ccc1OCc1ccncc1`: the “hERG current change (%, negative = inhibition) at 10uM” value is recorded as 16.5%.
